Most compounds without a hit are left out; they make up all but 5.6% or so of the library.
RORgamma inh: qHTS for inhibitors of ROR gamma transcriptional activity | AID 2551, 2010 | Nuclear receptor ROR-gamma (Mus musculus), P51450 | 310,000 compounds, 5.4% hits | Drosophila S2 Gal4-RORgamma UAS-luciferase reporter, 20 h | Potency, µM (doses to about 53.6 µM), for the others: at the highest dose activity change, negative = inhibition, usual class: inhibitors; also: potency is read from the fitted curve at half-maximal effect; nearly all actives have a fitted effect of over 60% in size
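Luminescence from a UAS-regulated Photinus luciferase reporter in stably transfected Drosophila Schneider cells is measured; decreased signal marks ROR gamma inhibition. Fusion expression is induced by 700 uM copper sulfate for 20 hr.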
CtBP-E1A inh: qHTS Assay for Inhibitors of the CtBP/E1A Interaction; 340,000 compounds, 0.49% hits; AlphaScreen GST-E1A/His-CtBP binding, 1536-well; active compounds read low; activity change, % (no concentration beside the values); CtBP / adenovirus E1A interaction (AlphaScreen); in the data active = activity change below about -65%; inconclusive = mostly about -30% to -63%
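In 5 uL wells, 23 nL compound meets equimolar GST-E1A and His-CtBP (5X stock 125 nM each) for 2 h, 37 °C. Beads (5X, 50 ug/mL) then 1 h, 37 °C, dark.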
Six1-Eya2 blk: qHTS Assay for Inhibitors of the Six1/Eya2 Interaction. AlphaScreen GST-Six1/His-Eya2 binding, biochemical; active compounds read low. activity change, % (concentration not given with the values). 360,000 compounds, 0.56% hits. AID 651725, 2012; in the data active = activity change below about -65%; inconclusive = mostly about -30% to -63%
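GST-Six1 + His-Eya2 (5X stock: 250/500 nM); Tris pH 8.0, 300 mM NaCl, 0.05% BSA, 0.02% Tween 20; GSH donor/Ni acceptor beads; 1 h 37 °C dark; AlphaScreen readout.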
VP16 counter: VP16 counterscreen qHTS for inhibitors of ROR gamma transcriptional activity; Drosophila S2 Gal4-VP16 UAS-luciferase, luminescence, 20 h; Potency, µM (highest dose often 53.6 µM), for inactives: top-dose activity, negative = inhibition, most hits filed as inhibitors; 310,000 compounds, 3.5% hits;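 also: Gal4-VP16 expression switched on by copper sulfate through the metallothionein promoter; potency is read from the fitted curve at half-maximal effect; nearly all actives have a fitted effect of over 50% in size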
PKM2 activator: qHTS Assay for Activators of Human Muscle isoform 2 Pyruvate Kinase; Pyruvate kinase PKM (Homo sapiens), P14618; Potency, µM (top dose mostly 57.5 µM), for the others: at the highest dose activation, most hits filed as activators; AID 1631, 2009; 260,000 compounds, 0.34% hits; purified PKM2, Kinase-Glo ATP luminescence, activation; response scale: 0% is enzyme alone, no compound; also: potency is read from the fitted curve at half-maximal effect; nearly all actives have a fitted effect of over 55% in size
Target sequence (P14618 whole entry, looked up, canonical isoform): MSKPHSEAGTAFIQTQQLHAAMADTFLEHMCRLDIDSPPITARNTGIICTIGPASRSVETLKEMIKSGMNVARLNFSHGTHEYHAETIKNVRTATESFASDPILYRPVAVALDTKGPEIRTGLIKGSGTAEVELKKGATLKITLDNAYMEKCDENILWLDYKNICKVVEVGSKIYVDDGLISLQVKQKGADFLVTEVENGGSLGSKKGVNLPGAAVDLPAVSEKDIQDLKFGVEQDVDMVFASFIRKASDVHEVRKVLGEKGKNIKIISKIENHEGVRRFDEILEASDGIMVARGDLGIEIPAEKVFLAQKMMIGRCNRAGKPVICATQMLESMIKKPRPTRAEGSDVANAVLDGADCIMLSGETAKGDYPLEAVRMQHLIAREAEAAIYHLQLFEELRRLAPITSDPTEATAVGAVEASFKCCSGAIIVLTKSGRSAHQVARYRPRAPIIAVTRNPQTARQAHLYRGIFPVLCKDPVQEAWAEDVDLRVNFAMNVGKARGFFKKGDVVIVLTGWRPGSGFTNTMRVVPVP
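ATP formation by purified human PK-M2, quantified via coupled luciferase luminescence after 1 h at room temperature with 0.1 mM ADP and 0.5 mM PEP final.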
Starred values were filed as active, the others as inactive; ? = inconclusive; . = no result shown; ! = not active in a repeat; [ ] = remark or other dose. Unless noted, calls follow the shape of the dose curve; as a rule, active = well fitted curve in the direction sought with a large enough effect; inconclusive = small, poorly fitted or top-dose-only effect, or another doubt; inactive = no such curve, though single readings can be large; an effect the other way counts as inactive or inconclusive. % is scaled to controls: 0 for no effect and ±100 for the full control effect.

SMILES | RORgamma inh | CtBP-E1A inh | Six1-Eya2 blk | VP16 counter | PKM2 activator
CC(Oc1ccccc1)C(=O)Nc1nc(-c2ccccn2)cs1 (stereo unspecified) | . | -87* | -68* | . | .
Cc1ccccc1C(=O)NC1CCN(CC(=O)Nc2ccc(Br)cc2)CC1 | 31% | 3 | -4 | 2% | -5%
O=C(Cc1n[nH]c(=O)[nH]c1=O)N/N=C/c1c(O)ccc2ccccc12 | 30% | -68* | -87* | 3% | -6%
COC(=O)CCC(=O)NNC(=O)c1ccc(Cl)cc1Cl | 11µM* | 10 | 5 | -14% | 7%
c1cn(-c2ccc(-c3ccnc4ncnn34)cc2)cn1 | -23% | 0 | 8 | -8%[10 µM] | -21%
Cc1cccc(NC(=S)NC(=O)/C=C/c2ccco2)n1 | 10µM* | 1 | -19 | ? | 12%
Cn1cc(Br)c(C(=O)Nc2sc3c(c2C(N)=O)CCC3)n1 | 36% | -79* | -71* | 2% | 0%
COCCn1c(=O)c(CCc2ccccc2)nc2cnc(Oc3cccc(Cl)c3)nc21 | ? | . | . | 17% | .
CCc1ccccc1NC(=S)NNC(=O)c1ccccc1Cl | ? | . | 1 | -16% | -7%
COC(=O)[C@]12C(=O)NC[C@H](CN1c1ccc(Cl)c(C)c1)N2C | . | 1 | 1 | . | .
CCN1CCc2c(OCc3ccc(C)cc3)cccc2C1=O | 32% | -2 | 13 | -3% | -1%
CCc1ccc(Nc2n[n+](-c3ccccc3)c(-c3ccc(OCc4ccccc4)cc3)s2)cc1 | 7.9µM* | 6 | -1 | ? | 0%
O=C(Oc1c(Cl)cc(Cl)c2cccnc12)c1ccco1 | 0.28µM* | -14 | -92* | ? | 0%
O=C(CN1C(=O)NC2(CCCC2)C1=O)N1CCN(S(=O)(=O)c2cccc(C(F)(F)F)c2)CC1 | . | 0 | 8 | . | .
O=C(O)c1ccc(NC2=C(Cl)C(=O)c3ccccc3C2=O)cc1 | ? | -21 | 4 | 5% | 16%
O=C(CCl)NCc1cc(-c2ccc(Cl)cc2)no1 | ? | -1 | -6 | -7% | 0%
O=C(Cc1ccccc1)NCC(=O)Nc1cccc(Cl)c1 | 7% | 1 | 1 | 4% | -1%
C=CCNC(=S)NNC(=O)COc1cccc(Cl)c1 | 1.3µM* | 0 | -2 | 8.9µM* | -1%
COc1ccc(NC(=S)Nc2ccc(OC)cc2OC)c(OC)c1 | ? | -3 | -5 | ? | -14%
O=C1NCN(c2ccccc2)C12CCN(CCCC(c1ccc(F)cc1)c1ccc(F)cc1)CC2 | 13µM*! | -22 | 0 | 18µM*! | -11%
Cc1onc(-c2ccccc2)c1C(=O)N(Cc1ccccc1)C(C)C | 13% | . | 0 | 8% | .
CCc1ccc(-c2cn3nc(C)c(C)nc3n2)cc1 | 7.1µM* | -3 | 7 | ? | 0%
CCCC/C=C/[C@H](c1ccccc1)[C@H](CO)Cc1ccccc1 | 22% | . | . | -13% | .
Cc1cccc(N2CCN(C(=O)C3CCC(CNS(=O)(=O)c4cccs4)CC3)CC2)c1C (stereo unspecified) | ? | -1 | -9 | 11µM* | 19%
CC(=O)Nc1ccc(S(=O)(=O)N2CCCc3ccccc32)cc1 | -19% | 6 | 3 | 0% | -2%
O=C1ON(Cc2ccccc2)C(c2ccccc2)N1c1ccccc1 (stereo unspecified) | . | 3 | 0 | . | .
COc1ccc(NC(=O)c2nc[nH]c2C(=O)N(C)Cc2ccccc2)cc1 | 7.1µM* | 1 | 3 | ? | 1%
Cn1ncc(Br)c1C(=O)NC(=S)N1CCN(c2ccccn2)CC1 | 6.3µM* | 12 | -1 | 11µM* | -6%
C=CCOC(=O)N[C@@H](Cc1ccccc1)/C(C(=O)OC)=C(\C)NCc1ccccc1 | ? | . | . | 6% | .

High-throughput results deposited in PubChem BioAssay by National Center for Advancing Translational Sciences (NCATS).
